According to PubChem BioAssay (EPA / NIEHS):
The source made the active and inactive calls. The calls were made as follows: active = hit-call score of the fitted dose curve at least 0.9, where 1 is the maximum; inactive = score below 0.9.

Key:
Details in all cases: mRNA level, 48 h; actives raise or lower the signal
[1] = read-out: growth arrest and DNA damage 45 (GADD45B), GADD45B (gene 4616); experiment: LTEA_HepaRG_GADD45B: Life Technologies and Expression Analysis (LTEA) Assay for growth arrest and DNA damage 45 (GADD45B) using HepaRG (AID 2283461)
Outline: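 HepaRG, ~100,000 cells/well, 48 h plating; serum-free induction medium; cpd 100 uM top, half-log x8, 0.5% DMSO, duplicate, 48 h; lysis in RLT, RNA isolation, qRT-PCR; norm ACTB/GAPDH/POLR2A; bidirectional fit vs DMSO.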

[2] = read-out: ABC Transporter (ABCC3), ABCC3 (gene 8714); experiment: LTEA_HepaRG_ABCC3: Life Technologies and Expression Analysis (LTEA) Assay for ABC Transporter (ABCC3) using HepaRG (AID 2283462)
Outline: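 Human HepaRG, 48 h dosing, 8-pt half-log series from 100 uM, 0.5% DMSO vehicle, duplicates. ABCC3 mRNA by TaqMan qRT-PCR, housekeeping-normalized; bidirectional curve fit vs DMSO.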

[3] = read-out: ABC Transporter (ABCB11), ABCB11 (gene 8647); experiment: LTEA_HepaRG_ABCB11: Life Technologies and Expression Analysis (LTEA) Assay for ABC Transporter (ABCB11) using HepaRG (AID 2283463)
Outline: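 Differentiated human HepaRG cells in serum-free induction medium, dosed in duplicate for 48 h. Eight-point half-log series from 100 uM in 0.5% DMSO; ABCB11 mRNA by qRT-PCR, normalized to ACTB, GAPDH, POLR2A, fitted bidirectionally versus DMSO.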

[4] = read-out: ABC Transporter (ABCC2), ABCC2 (gene 1244); experiment: LTEA_HepaRG_ABCC2: Life Technologies and Expression Analysis (LTEA) Assay for ABC Transporter (ABCC2) using HepaRG (AID 2283464)
Outline: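 HepaRG, 48 h post-plating; serum-free induction medium; cpd 8-pt, 100 uM top, half-log, 0.5% DMSO, duplicate, 48 h. Readout: ABCC2 mRNA by qRT-PCR, norm. ACTB/GAPDH/POLR2A. Bidirectional fit vs DMSO baseline.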

[5] = read-out: Broad substrate specificity ATP-binding cassette transporter ABCG2 (Homo sapiens) (UniProt Q9UNQ0); experiment: LTEA_HepaRG_ABCG2: Life Technologies and Expression Analysis (LTEA) Assay for ABC Transporter (ABCG2) using HepaRG (AID 2283465)
Outline: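 Differentiated HepaRG cells were exposed for 48 h in serum-free induction medium to 8 half-log concentrations, top 100 uM, in 0.5% DMSO. ABCG2 mRNA was measured by qRT-PCR, normalized to ACTB, GAPDH and POLR2A, with bidirectional fitting versus DMSO.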

[6] = read-out: ATP-citrate lyase (ACLY), ACLY (gene 47); experiment: LTEA_HepaRG_ACLY: Life Technologies and Expression Analysis (LTEA) Assay for ATP-citrate lyase (ACLY) using HepaRG (AID 2283466)
Outline: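 Differentiated HepaRG cells exposed 48 h in serum-free induction medium to eight half-log concentrations up to 100 uM in 0.5% DMSO, duplicates. Transcript measured by Fluidigm TaqMan qRT-PCR, normalized to ACTB, GAPDH, POLR2A; bidirectional fit versus DMSO.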

[7] = read-out: Peroxisomal acyl-coenzyme A oxidase 1 (ACOX1) gene, ACOX1 (gene 51); experiment: LTEA_HepaRG_ACOX1: Life Technologies and Expression Analysis (LTEA) Assay for Peroxisomal acyl-coenzyme A oxidase 1 (ACOX1) gene using HepaRG (AID 2283467)
Outline: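 HepaRG cells, plated 48 h then switched to serum-free induction medium, were exposed in duplicate for 48 h to 8-point half-log concentrations up to 100 uM in 0.5% DMSO. ACOX1 mRNA was measured by qRT-PCR, normalized to ACTB/GAPDH/POLR2A, and fitted bidirectionally versus DMSO.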

[8] = read-out: Alkaline Phosphatase, Placental (ALPP) gene, ALPP (gene 250); experiment: LTEA_HepaRG_ALPP: Life Technologies and Expression Analysis (LTEA) Assay for Alkaline Phosphatase, Placental (ALPP) gene using HepaRG (AID 2283468)
Outline: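 HepaRG, 48 h plating then 48 h dosing, serum-free induction medium, 0.5% DMSO. 8 conc, half-log, max 100 uM, duplicates. Endpoint: ALPP transcript by qRT-PCR, housekeeping-normalized; gain or loss fitted vs DMSO.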

[9] = read-out: Bcl-2 (BAD) gene, BAD (gene 572); experiment: LTEA_HepaRG_BAD: Life Technologies and Expression Analysis (LTEA) Assay for Bcl-2 (BAD) gene using HepaRG (AID 2283469)
Outline: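 Differentiated HepaRG cells were exposed in duplicate in 0.5% DMSO for 48 h to eight-point half-log concentrations up to 100 uM. BAD mRNA was measured by Fluidigm TaqMan qRT-PCR, normalized to ACTB, GAPDH and POLR2A, and fitted bidirectionally against DMSO.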

[10] = read-out: Bcl-2 (BAX) gene, BAX (gene 581); experiment: LTEA_HepaRG_BAX: Life Technologies and Expression Analysis (LTEA) Assay for Bcl-2 (BAX) gene using HepaRG (AID 2283470)
Outline: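 HepaRG (human liver), 48 h exposure, duplicate wells. 8-pt curve, half-log from 100 uM, 0.5% DMSO. BAX transcript by TaqMan qRT-PCR; ACTB/GAPDH/POLR2A normalization; gain or loss vs DMSO baseline.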

[11] = read-out: adenosine kinase (ADK) gene, ADK (gene 132); experiment: LTEA_HepaRG_ADK: Life Technologies and Expression Analysis (LTEA) Assay for adenosine kinase (ADK) gene using HepaRG (AID 2283471)
Outline: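 ADK expression quantified by qRT-PCR, normalised to three housekeeping genes, after 48 h exposure of HepaRG cells to eight concentrations (top 100 uM, half-log steps, duplicate, 0.5% DMSO). Up- or down-regulation fitted relative to vehicle.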

[12] = read-out: Alpha-fetoprotein (AFP) gene, AFP (gene 174); experiment: LTEA_HepaRG_AFP: Life Technologies and Expression Analysis (LTEA) Assay for Alpha-fetoprotein (AFP) gene using HepaRG (AID 2283472)
Outline: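 HepaRG, single lot; 48 h post-plating -> serum-free induction medium; cpd 8-pt, 100 uM top, half-log, 0.5% DMSO, duplicate, 48 h. RNA -> qRT-PCR AFP, norm ACTB/GAPDH/POLR2A. Bidirectional fit vs DMSO.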

BCL2L11 (gene 10018) = experiment: LTEA_HepaRG_BCL2L11: Life Technologies and Expression Analysis (LTEA) Assay for Bcl-2 (BCL2L11) gene using HepaRG (AID 2283473)
Outline: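 Read-out is BCL2L11 transcript level by qRT-PCR, normalized to three housekeeping genes and fitted bidirectionally against 0.5% DMSO vehicle. HepaRG cells received chemicals for 48 h in serum-free induction medium, 100 uM down in half-log dilutions.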

[13] = read-out: Apolipoprotein A-V (APOA5) gene, APOA5 (gene 116519); experiment: LTEA_HepaRG_APOA5: Life Technologies and Expression Analysis (LTEA) Assay for Apolipoprotein A-V (APOA5) gene using HepaRG (AID 2283474)
Outline: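 Readout is APOA5 transcript level by qRT-PCR on Fluidigm dynamic arrays, normalized to three housekeeping genes. HepaRG cultures received chemicals for 48 h at up to 100 uM (half-log steps, 0.5% DMSO), with gain or loss scored relative to DMSO.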

[14] = read-out: Apoptosis regulator Bcl-2 (Homo sapiens) (UniProt P10415); experiment: LTEA_HepaRG_BCL2: Life Technologies and Expression Analysis (LTEA) Assay for Bcl-2 gene using HepaRG (AID 2283475)
Outline: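 HepaRG, plated 48 h then switched to serum-free induction medium; dosed 48 h, 8 conc. (max 100 uM, half-log steps), duplicate, 0.5% DMSO. Lysis in RLT, RNA isolated, TaqMan qRT-PCR for BCL2; ACTB/GAPDH/POLR2A normalisation; bidirectional fit vs DMSO.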

[15] = read-out: Bcl-2 (BID) gene, BID (gene 637); experiment: LTEA_HepaRG_BID: Life Technologies and Expression Analysis (LTEA) Assay for Bcl-2 (BID) gene using HepaRG (AID 2283476)
Outline: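 Transcript levels of BID, measured by qRT-PCR and normalized to three housekeeping genes, were fitted bidirectionally against DMSO controls. Cells were HepaRG, dosed 48 h at up to 100 uM.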

Caspase-3 (Homo sapiens) = Caspase-3 (Homo sapiens) (UniProt P42574); experiment: LTEA_HepaRG_CASP3: Life Technologies and Expression Analysis (LTEA) Assay for cysteine-aspartic acid protease (CASP3) using HepaRG (AID 2283477)
Outline: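 Read-out is CASP3 mRNA level by TaqMan qRT-PCR in human HepaRG cells after 48 h chemical exposure. Eight half-log concentrations topping at 100 uM were tested in 0.5% DMSO; gain or loss was fitted relative to DMSO.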

[16] = read-out: Cytochrome P450 (CYP24A1), CYP24A1 (gene 1591); experiment: LTEA_HepaRG_CYP24A1: Life Technologies and Expression Analysis (LTEA) Assay for Cytochrome P450 (CYP24A1) using HepaRG (AID 2283478)
Outline: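 HepaRG, 48 h chemical exposure, 8-pt half-log CRC from 100 uM, 0.5% DMSO vehicle, duplicates. Endpoint: CYP24A1 mRNA by Fluidigm TaqMan qRT-PCR, normalized ACTB/GAPDH/POLR2A; gain/loss fit vs DMSO.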

[17] = read-out: Cytochrome P450 (CYP1A2), CYP1A2 (gene 1544); experiment: LTEA_HepaRG_CYP1A2: Life Technologies and Expression Analysis (LTEA) Assay for Cytochrome P450 (CYP1A2) using HepaRG (AID 2283479)
Outline: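 CYP1A2 transcript induction or loss, quantified by Fluidigm qRT-PCR against three housekeeping genes, was fitted bidirectionally against 0.5% DMSO controls. Human HepaRG cells received eight half-log concentrations from 100 uM over 48 h.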

[18] = read-out: cysteine-aspartic acid protease (CASP8), CASP8 (gene 841); experiment: LTEA_HepaRG_CASP8: Life Technologies and Expression Analysis (LTEA) Assay for cysteine-aspartic acid protease (CASP8) using HepaRG (AID 2283480)
Outline: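 Differentiated HepaRG cells in serum-free induction medium, 48 h exposure, eight-point half-log series from 100 uM in 0.5% DMSO, duplicates. CASP8 mRNA by qRT-PCR, normalized to ACTB, GAPDH, POLR2A; bidirectional fit versus DMSO.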

Measured: AC50

Caspase-3 (Homo sapiens), sequence (P42574 whole entry, looked up): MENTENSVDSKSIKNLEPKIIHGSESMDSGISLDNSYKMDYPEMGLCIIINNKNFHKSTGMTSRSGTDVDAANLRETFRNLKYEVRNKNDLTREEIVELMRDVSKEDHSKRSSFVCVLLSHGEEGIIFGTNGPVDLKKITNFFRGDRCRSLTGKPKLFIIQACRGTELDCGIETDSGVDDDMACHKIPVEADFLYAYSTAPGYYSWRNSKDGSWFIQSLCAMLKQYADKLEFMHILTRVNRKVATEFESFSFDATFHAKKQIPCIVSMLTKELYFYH
Apoptosis regulator Bcl-2 (Homo sapiens), sequence (P10415 whole entry, looked up): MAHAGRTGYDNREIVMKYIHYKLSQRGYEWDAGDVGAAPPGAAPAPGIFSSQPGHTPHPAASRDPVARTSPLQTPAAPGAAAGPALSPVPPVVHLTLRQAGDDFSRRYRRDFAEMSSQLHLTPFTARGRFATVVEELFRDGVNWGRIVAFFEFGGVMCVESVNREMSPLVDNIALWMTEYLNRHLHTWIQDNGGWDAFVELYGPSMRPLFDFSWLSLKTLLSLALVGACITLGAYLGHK
Broad substrate specificity ATP-binding cassette transporter ABCG2 (Homo sapiens), sequence (Q9UNQ0 whole entry, looked up): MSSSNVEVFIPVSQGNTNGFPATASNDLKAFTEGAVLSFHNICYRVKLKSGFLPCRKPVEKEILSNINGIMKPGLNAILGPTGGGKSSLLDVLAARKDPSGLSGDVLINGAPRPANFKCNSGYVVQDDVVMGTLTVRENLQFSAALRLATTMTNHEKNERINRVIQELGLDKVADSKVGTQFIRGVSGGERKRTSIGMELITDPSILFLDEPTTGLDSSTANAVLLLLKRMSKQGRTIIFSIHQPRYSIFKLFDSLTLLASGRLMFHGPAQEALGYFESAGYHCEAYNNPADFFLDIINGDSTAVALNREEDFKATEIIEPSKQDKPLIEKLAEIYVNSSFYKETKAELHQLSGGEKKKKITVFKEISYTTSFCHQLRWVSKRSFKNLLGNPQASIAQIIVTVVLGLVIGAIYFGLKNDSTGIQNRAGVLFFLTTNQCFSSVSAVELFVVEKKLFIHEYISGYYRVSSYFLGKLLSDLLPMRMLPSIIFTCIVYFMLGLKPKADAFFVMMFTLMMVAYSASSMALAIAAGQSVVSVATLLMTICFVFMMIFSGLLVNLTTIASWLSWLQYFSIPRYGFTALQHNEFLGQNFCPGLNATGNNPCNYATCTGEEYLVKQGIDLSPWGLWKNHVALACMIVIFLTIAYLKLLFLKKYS

O=c1n(CC2CO2)c(=O)n(CC2CO2)c(=O)n1CC1CO1 (configuration not stated)
active: [1] 79.1 µM | [3] 88 µM | [10] 83.4 µM
inactive: all other assays above

O=C1CCCCCN1
inactive: all assays above

CC(C)(O)c1coc(S(=O)(=O)NC(=O)Nc2c3c(cc4c2CCC4)CCC3)c1
active: [3] 50 µM | [17] 50 µM
not listed: [15]
inactive: all other assays above

CCCCCCCCCCCCCCCO
not listed: [10] | [18]
inactive: all other assays above

CCOCCOCCOCCO
not listed: [3] | [18]
inactive: all other assays above

CC(C)=CCCC(C)CCO (configuration not stated)
active: [17] 50 µM
inactive: all other assays above

COc1cccc(-c2ccc(/C=C\CN3CCCCCC3)cc2Cl)c1
active: [1] 76.2 µM | [2] 75.9 µM | [3] 69.3 µM | [4] 75.4 µM | [5] 37.8 µM | [7] 45.2 µM | [8] 45.2 µM | [10] 74.5 µM | [13] 71.7 µM | [14] 67.4 µM | [17] 69.9 µM
inactive: [6] | [9] | [11] | [12] | BCL2L11 (gene 10018) | [15] | Caspase-3 (Homo sapiens) | [16] | [18]

O=C(O)CC(O)C(=O)O (configuration not stated)
not listed: [3] | [18]
inactive: all other assays above

CC(C)CCCCCCCOC(=O)CCCCC(=O)OCCCCCCCC(C)C
inactive: all assays above

CCN(C(=O)c1cc(C)cc(OC[C@H](C)Nc2ccncc2)c1)C(C)C
active: [2] 33.8 µM | [3] 25.1 µM | [6] 33.8 µM | [7] 20.1 µM | [8] 6.7 µM | [12] 23.7 µM | [13] 55 µM | [15] 0.143 µM | Caspase-3 (Homo sapiens) 19.6 µM | [17] 12.7 µM
inactive: [1] | [4] | [5] | [9] | [10] | [11] | BCL2L11 (gene 10018) | [14] | [16] | [18]

On1ccccc1=S
inactive: all assays above

CC1(C)C(=O)N(Br)C(=O)N1Br
active: [17] 37.5 µM
inactive: all other assays above

CC(C)CCCCCCOC(=O)c1ccc(C(=O)OCCCCCCC(C)C)c(C(=O)OCCCCCCC(C)C)c1
active: [17] 14.4 µM
not listed: [9]
inactive: all other assays above
